This is an account of results in PubChem BioAssay (Tox21).

Results filed as inconclusive are left out. Where a call stands in place of a potency, no number is given. The source made the active and inactive calls. Calls follow the shape of the dose curve; as a rule, active = well fitted activation curve with a large enough effect in the repeat runs; inconclusive = weak or mixed curves; inactive = flat fitted curve, though single readings scatter.

This experiment can be described thus: A CellTox Green Cytotoxicity Assay to monitor cytotoxicity in HepG2 cells - 8 hour (AID 1224890). Also: nearly all actives have a fitted effect of over 45% in size. The settings on record: CellTox Green fluorescence; series mostly up to 76.8 µM. From the text:
National Center for Advancing Translational Sciences [NCATS]
NIH Chemical Genomics Center [NCGC]
U.S. Environmental Protection Agency [EPA]
National Institutes of Environmental Health Sciences [NIEHS]
National Toxicology Program [NTP]
Cell-based models are critical for drug discovery. Determining the natural cytotoxic effects resulting from test compounds is an essential research activity. A CellTox Green Cytotoxicity Assay to monitor cytotoxicity in real time of continues cell culture during 40 hours of the compound treatment was used to screen Tox21 10K library compounds in HepG2 cells. CellTox Green Cytotoxicity Assay is a nonlytic, homogeneous, biofluorescent method to measure cytotoxicity in cell culture after experimental manipulation. The assay system uses a proprietary asymmetric cyanine dye that is excluded from viable cells but preferentially stains the dead cell's DNA. […] Viable cells produce no appreciable increases in fluorescence. Therefore, the fluorescence signal produced by the binding interaction with dead cell DNA is proportional to cytotoxicity.
The mixture of HepG2 cell suspension and reagents were dispensed at 600cells/6 ul/well in 1536-well tissue culture treated black solid bottom plates using a Multidrop dispenser. After the assay plates were incubated at a 37 C/5% CO2 incubator for 5 hours, 23 nL of compounds dissolved in DMSO, positive and negative controls was transferred to the assay plate by a pintool work station. The plates were incubated at 37 C for 40 hours. The fluorescence intensity were measured at 0h, 8h, 16h, 24h, 32h and 40h time points using ViewLux plate reader during compound treatment.
As for `OCC1CCCO1` (stereo not given), the Potency result was “inactive”.

Take `Nc1cc(-c2ccncc2)c[nH]c1=O`: the Potency result is “inactive”.

For the molecule `Cc1cc(Cc2ccc(N)c(C)c2)ccc1N`, the Potency result is “inactive”.

As to `CCCCCCCCC`, the Potency entry is “inactive”.

Consider `CCOC(=O)/C=C\C(=O)OCC`, for which the Potency result is “inactive”.

As for `c1ccc2ccccc2c1`, the Potency result was “inactive”.

Regarding `CCCCCCOC(C)=O`, the Potency entry was “inactive”.

Turning to `O=C1CCCCC1`, the Potency result is “inactive”.

Consider `NS(=O)(=O)c1cc2c(cc1Cl)NC=NS2(=O)=O`, for which the Potency entry is “inactive”.

For `CCCCCCCCCC(=O)O`, the Potency entry is “inactive”.

As to `O=[N+]([O-])c1cccc(Cl)c1`, the Potency result is “inactive”.

For `O=S(=O)(O)c1cc(S(=O)(=O)O)c2c(N=Nc3ccccc3)c(O)ccc2c1`, the Potency result is “inactive”.

Turning to `O=C(Cl)c1c(Cl)c(Cl)c(C(=O)Cl)c(Cl)c1Cl`, the Potency entry was “inactive”.

With `C=C1C2CCC(C2)C1(C)C` (stereo not given), the Potency entry was “inactive”.

As to `O=C1O[C@H](CO)[C@@H](O)[C@H](O)[C@H]1O`, the Potency entry was “inactive”.

Consider `OC[C@@H](O)[C@@H](O)[C@H](O)[C@@H](O)CO`, for which the Potency entry was “inactive”.

Turning to `Cc1cc(O)c2c(c1)C(=O)c1cc(O)cc(O)c1C2=O`, the Potency entry is “inactive”.

With `NC(=O)/N=N/C(N)=O`, the Potency result was “inactive”.

`CC(=O)Nc1ccc(C(=O)O)cc1`: the Potency result was “inactive”.

As for `CC(C)(C)C1CCC(O)CC1` (stereo not given), the Potency result was “inactive”.

Take `OCCOCCOCCOCCO`: the Potency entry is “inactive”.

As for `Oc1ccc2ccccc2c1N=Nc1ccccc1`, the Potency result was “inactive”.

Turning to `CN(CCOc1ccc(CC2SC(=O)NC2=O)cc1)c1ccccn1` (stereo not given), the Potency result is “inactive”.

Regarding `CC1CC(OC(=O)c2ccccc2O)CC(C)(C)C1` (stereo not given), the Potency result was “inactive”.

In the case of `CCCCC(CC)COC(=O)/C=C\C(=O)OCC(CC)CCCC` (stereo not given), the Potency entry was “inactive”.

Consider `COC(=O)c1ccccc1O`, for which the Potency result was “inactive”.

As for `Nc1c(S(=O)(=O)O)cc(Br)c2c1C(=O)c1ccccc1C2=O`, the Potency entry is “inactive”.

Take `C/C=C(C)/C=C/C=C(C)C`: the Potency result was “inactive”.

For the molecule `CS(=O)(=O)Nc1ccc([N+](=O)[O-])cc1Oc1ccccc1`, the Potency entry is “inactive”.

Consider `C[C@@H]1O[C@@H](OC[C@H]2O[C@@H](Oc3c(-c4ccc(O)c(O)c4)oc4cc(O)cc(O)c4c3=O)[C@H](O)[C@@H](O)[C@@H]2O)[C@H](O)[C@H](O)[C@H]1O`, for which the Potency result is “inactive”.

Turning to `Oc1ccc2ccccc2c1`, the Potency entry was “inactive”.

For `O=[N+]([O-])c1cc(N(CCO)CCO)ccc1NCCO`, the Potency result is “inactive”.

For the molecule `CCCCCCCCCCCCOCC1CO1` (stereo not given), the Potency result is “inactive”.

On to `CC#C[C@]1(O)CC[C@H]2[C@@H]3CCC4=CC(=O)CCC4=C3[C@@H](c3ccc(N(C)C)cc3)C[C@@]21C`, for which the Potency result was “inactive”.

With `O=C(c1cc(O)c(O)c(O)c1)c1ccc(O)c(O)c1O`, the Potency entry was “inactive”.

On to `CCCCCCC(C)(C)S`, for which the Potency result was “inactive”.

Regarding `CCCCNC(N)=O`, the Potency result is “inactive”.

For the molecule `O=C(Oc1ccccc1)c1ccc(O)cc1`, the Potency entry is “inactive”.

Regarding `CNC[C@H](O)[C@@H](O)[C@H](O)[C@H](O)CO`, the Potency entry is “inactive”.

With `CCOC(=O)C1OC1c1ccccc1` (stereo not given), the Potency result is “inactive”.
